Bioassay records as filed in PubChem.
Most compounds without a hit are left out; they make up all but 7.1% or so of the library.
M1 antag: antagonists of rat M1 muscarinic receptor | B-score at 10 µM | actives 3.4% (n = 64,000) | AID 628, 2007 | Muscarinic acetylcholine receptor M1 (Rattus norvegicus), P08482 | CHO-M1 cells, Fluo-4 calcium, ACh EC80 antagonist mode; hits give low values;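 active = calcium fluorescence response, raw or row-and-column corrected B-score, differing from the plate sample mean either way at a set confidence level, mostly lower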
M1 agonist: M1 muscarinic receptor agonists, primary screen, CHO-M1 cells, Fluo-4 calcium, agonist mode. Muscarinic acetylcholine receptor M1. actives 3% (n = 64,000). Fluo-4 calcium fluorescence; hits give high values. B-score at 10 µM;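 active = fluorescence rise, raw or as B-score row- and column-corrected plate score, outside the 99.7% band of its plate's samples, either direction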
Pyk2 oligo antag: antagonists of Pyk2 self-association, primary screen, Q293 cells, FERM NanoBiT luminescence, HTS; actives 0.83% (n = 99,000); hits give low values; Protein-tyrosine kinase 2-beta (Homo sapiens), Q14289; z-score (the deposit names both 25 µM and 10 µM);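 active = Z-score of -3 or lower, scaled per plate to the spread of control and sample wells; inactive = z-score above -3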;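 note: negative z-score means lost luminescence so less FERM oligomerization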
Cav3 T inh: Cav3.2 calcium influx blockers – cell-based, Fluo-4 calcium fluorescence, FDSS, MLSMR library, primary screen | Voltage-dependent T-type calcium channel subunit alpha-1H (Homo sapiens), O95180 | Cav3.2-expressing cells; hits give low values | B-score at 10 µM | actives 4% (n = 100,000);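 active = single-dose well whose peak fluorescence ratio is a statistical outlier from its plate by either plate-standardised score or position-corrected B-score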
Target sequence (O95180 whole entry, looked up): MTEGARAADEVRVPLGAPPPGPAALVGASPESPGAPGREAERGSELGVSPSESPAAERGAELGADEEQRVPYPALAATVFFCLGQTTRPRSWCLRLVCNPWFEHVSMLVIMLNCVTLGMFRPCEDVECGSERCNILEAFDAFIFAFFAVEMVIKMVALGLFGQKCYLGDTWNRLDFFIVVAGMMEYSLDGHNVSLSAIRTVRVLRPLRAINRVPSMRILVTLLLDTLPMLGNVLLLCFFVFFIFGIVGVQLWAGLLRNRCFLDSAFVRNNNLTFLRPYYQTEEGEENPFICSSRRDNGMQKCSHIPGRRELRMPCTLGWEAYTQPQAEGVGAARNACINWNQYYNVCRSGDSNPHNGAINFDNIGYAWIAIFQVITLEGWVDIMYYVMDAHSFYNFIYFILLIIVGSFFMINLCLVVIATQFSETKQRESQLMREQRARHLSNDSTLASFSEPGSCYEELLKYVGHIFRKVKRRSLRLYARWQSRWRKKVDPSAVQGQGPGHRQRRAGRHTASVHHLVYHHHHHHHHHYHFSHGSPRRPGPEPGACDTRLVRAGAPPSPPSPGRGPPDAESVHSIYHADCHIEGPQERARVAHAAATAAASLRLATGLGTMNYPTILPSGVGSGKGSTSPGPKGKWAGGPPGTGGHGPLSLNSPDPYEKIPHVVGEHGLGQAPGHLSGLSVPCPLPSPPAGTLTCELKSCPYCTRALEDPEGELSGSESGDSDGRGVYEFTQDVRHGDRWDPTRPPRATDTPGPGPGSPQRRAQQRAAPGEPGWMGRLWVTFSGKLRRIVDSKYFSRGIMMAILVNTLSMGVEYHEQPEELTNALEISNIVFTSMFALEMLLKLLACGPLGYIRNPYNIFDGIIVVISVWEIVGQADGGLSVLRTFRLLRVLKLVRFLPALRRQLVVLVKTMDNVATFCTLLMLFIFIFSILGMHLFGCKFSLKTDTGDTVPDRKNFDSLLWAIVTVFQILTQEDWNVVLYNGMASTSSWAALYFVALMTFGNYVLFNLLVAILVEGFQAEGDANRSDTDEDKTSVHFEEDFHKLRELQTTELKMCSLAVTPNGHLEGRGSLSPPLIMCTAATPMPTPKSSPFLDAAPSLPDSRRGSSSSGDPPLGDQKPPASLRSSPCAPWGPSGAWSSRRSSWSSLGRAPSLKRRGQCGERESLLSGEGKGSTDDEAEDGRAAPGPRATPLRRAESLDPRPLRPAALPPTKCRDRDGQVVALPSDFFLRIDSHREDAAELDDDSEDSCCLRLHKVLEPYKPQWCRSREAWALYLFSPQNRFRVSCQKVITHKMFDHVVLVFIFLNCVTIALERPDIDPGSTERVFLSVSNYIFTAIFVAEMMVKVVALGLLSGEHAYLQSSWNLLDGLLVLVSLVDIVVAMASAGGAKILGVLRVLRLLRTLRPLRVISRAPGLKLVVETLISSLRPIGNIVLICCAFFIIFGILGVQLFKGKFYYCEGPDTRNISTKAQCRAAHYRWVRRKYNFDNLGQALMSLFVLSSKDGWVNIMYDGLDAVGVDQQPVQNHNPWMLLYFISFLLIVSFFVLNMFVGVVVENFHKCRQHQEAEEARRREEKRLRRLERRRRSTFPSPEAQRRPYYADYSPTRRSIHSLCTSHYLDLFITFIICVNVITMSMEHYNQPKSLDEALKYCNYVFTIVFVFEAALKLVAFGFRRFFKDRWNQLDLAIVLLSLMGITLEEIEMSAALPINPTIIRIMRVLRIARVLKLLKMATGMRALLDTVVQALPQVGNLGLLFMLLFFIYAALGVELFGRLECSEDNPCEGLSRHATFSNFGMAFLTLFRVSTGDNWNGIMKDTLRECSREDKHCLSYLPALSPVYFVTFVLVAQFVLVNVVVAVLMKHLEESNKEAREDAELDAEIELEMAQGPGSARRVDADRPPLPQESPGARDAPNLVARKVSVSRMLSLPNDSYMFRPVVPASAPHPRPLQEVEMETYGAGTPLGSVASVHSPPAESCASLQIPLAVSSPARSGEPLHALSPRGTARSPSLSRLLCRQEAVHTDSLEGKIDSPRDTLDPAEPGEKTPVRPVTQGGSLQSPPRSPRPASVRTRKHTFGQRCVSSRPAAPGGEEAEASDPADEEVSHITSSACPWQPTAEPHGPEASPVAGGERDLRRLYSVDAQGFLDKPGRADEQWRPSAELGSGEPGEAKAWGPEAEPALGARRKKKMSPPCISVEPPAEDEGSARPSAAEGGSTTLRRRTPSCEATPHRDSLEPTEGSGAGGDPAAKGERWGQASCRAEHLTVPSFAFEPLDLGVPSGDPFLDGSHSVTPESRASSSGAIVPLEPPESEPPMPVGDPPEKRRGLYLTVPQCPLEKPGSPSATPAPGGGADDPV
An asterisk follows results filed as active; · = not tested or not shown.

SMILES	M1 antag	M1 agonist	Pyk2 oligo antag	Cav3 T inh
CC[N+](CC)(CC)CC	·	·	·	0.63
O=C(C1CCN(c2nc3ccc(Br)cc3s2)CC1)N1CCC2(CC1)OCCO2	-5.5*	7.8*	-0.42	-2.6
Oc1ccc(C2=CCNCC2)cc1O	·	·	·	0.058
CCOC(=O)c1ccc(N2C(=O)CC(N3CC=C(c4ccc(F)cc4)CC3)C2=O)cc1 (stereo not drawn)	-0.13	-0.023	-0.15	-0.87
CCCCN1C(=O)C(C2c3ccccc3C(=O)N2Cc2ccccc2)C(=O)NC1=S (stereo not drawn)	·	·	-1.2	·
COc1cc(C(O)CNC(C)C)cc(F)c1OC (stereo not drawn)	·	·	·	0.69
CCOc1ccc2nc(N3CCC(C(=O)N4CCC5(CC4)OCCO5)CC3)sc2c1	·	·	0.03	2.2
O=C(CNC(=O)OCc1ccccc1)Nc1ccc(Br)cc1C(=O)c1ccccc1	·	·	-0.19	-5.9*
CCN(CC)CCNC(=O)c1c(O)c2ccccc2n(Cc2ccccc2)c1=O	·	·	1.5	-0.17
CCN(CC)c1ccc(N=Cc2c(O)n(Cc3ccccc3)c(=O)[nH]c2=O)cc1	·	·	-0.48	-4.3*
O=C(CCN1CCOCC1)NCC(=O)Nc1ccc(Br)cc1C(=O)c1ccccc1	0.73	-0.18	-0.1	0.81
NCCc1c[nH]c2ccccc12	·	·	·	0.93
CN1C(=O)C(=Cc2ccc(N3CCCCC3)o2)C(=O)N(C)C1=S	·	·	-0.06	-6.7*
NP(=O)(OCC(F)(F)F)Oc1ccc(Cl)cc1 (stereo not drawn)	·	·	0.49	·
CCN1C[C@]2(COC)CC[C@H](O)[C@@]34C5C[C@@H]6[C@@H](OC)C[C@@](O)(C5[C@H]6O)[C@](O)([C@@H](OC)C23)[C@@H]14 (stereo partly drawn)	·	·	·	-0.049
COC(=O)C1=C(c2ccc(S(C)(=O)=O)cc2)C[C@@H]2CC[C@H]1N2C(=O)NC(C)C	·	·	·	0.42
Cc1ccccc1C1=NCC(=O)N(CC(=O)NCc2ccco2)c2sc3c(c21)CCCC3	·	·	1.5	-7.2*
O=c1[nH]c(=O)n(CCC2=CCCCC2)c(O)c1C=NCc1cccnc1	-0.26	-0.6	-3.2*	·
CC(C)[C@H]1C(=O)O[C@H](C(C)C)C(=O)N(C)[C@@H](C(C)C)C(=O)O[C@H](C(C)C)C(=O)N(C)[C@@H](C(C)C)C(=O)O[C@H](C(C)C)C(=O)N1C	·	·	·	-3.9*
COc1ccc(N=C2SCCCN2C)cc1	·	·	0.02	-0.9
Cc1ccc(NC(=O)CN2C(=O)CN=C(c3ccccc3)c3cc(Cl)ccc32)cc1	·	·	·	-6.7*
COC(=O)C1=C(c2cc3ccccc3s2)C[C@@H]2CC[C@H]1N2C(=O)NCCS(C)=O (stereo partly drawn)	·	·	·	-0.93
CC(C)CCn1c(=O)c(C(=O)Nc2ccccc2S(N)(=O)=O)c(O)c2ccccc21	·	·	-1.1	-5.4*
CCOC(=O)c1c(-n2c(C)cc(/C=C3/C(=O)NC(=O)N(CC)C3=O)c2C)sc2c1CCCC2	·	·	0.04	-3.5*
CCCCn1c(O)c(C(C)=NC(C)c2ccccc2)c(=O)[nH]c1=O (stereo not drawn)	1.6	0.48	-3.6*	-1
SMILES	M1 antag	M1 agonist	Pyk2 oligo antag	Cav3 T inh
CCCCC/C(=N\O)c1c[nH]c2ccccc12	·	·	-1.7	-4.6*
CN(C)c1ccc(NC(=O)CN2C(=O)CN=C(c3ccccc3)c3cc(Cl)ccc32)cc1	·	·	·	-8.9*
FC(F)(F)c1cccc(-n2nnnc2C2(N3CCOCC3)CCCCC2)c1	·	·	-2.3	-1.7
O=C(c1ccccc1F)c1cn(Cc2ccccc2)c2ccccc12	·	·	-1.1	-3.6*
O=c1[nH]c(=S)n(C2CC2)c(O)c1C=Nc1cccc(C(F)(F)F)c1	·	·	0.48	·
Cc1ccc(C2=NCC(=O)N(CC(=O)N3CCCCC3)c3sc(C)c(C)c32)cc1	·	·	0.21	-1.7
CCn1c(O)c(/C(C)=N/N2CCCCC2c2cccnc2)c(=O)[nH]c1=S (stereo not drawn)	·	·	-1.1	·
CCOC(=O)C1=C(N)OC2=C(C(=O)CCC2)C12C(=O)N1c3c(ccc(C)c32)C(C)=CC1(C)C (stereo not drawn)	0.52	0.37	-0.13	-8.3*
CCCCn1c(=O)c(C(=O)Nc2cnccn2)c(O)c2ccccc21	1.1	-0.69	-0.79	-2.6*
CCOC(=O)c1c(NC(=O)C(c2ccccc2)c2ccccc2)sc2c1C1CCN2CC1	·	·	0	-4.1*
CCCCn1c(O)c(C(CC)=NC(C)c2ccccc2)c(=O)[nH]c1=O (stereo not drawn)	·	·	-3.8*	-3.2
COC/C=C1\CN2C3C[C@@H]1[C@H]1COC4=Nc5cc(OC)c(OC)c(OC)c5[C@@]43C[C@@H]12	·	·	·	0.68
CN(Cc1ccccc1)C(=C(Cl)Cl)/C(=C1/NCCN1Cc1ccc(Cl)nc1)[N+](=O)[O-]	·	·	0.7	-1.7
O=C(CNC(=O)c1ccccc1)Nc1ccc(Br)cc1C(=O)c1ccccc1	·	·	-0.62	-6.9*
O=C1NC(=O)[C@]2(Cc3ccccc3N3CCN(c4ccccc4)CC32)C(=O)N1c1ccccc1 (stereo partly drawn)	0.86	0.34	-0.59	-4.5*
COC(=O)C1=C(c2ccc(S(C)(=O)=O)cc2)C[C@@H]2CC[C@H]1N2C(=O)NCCNC(C)=O	·	·	·	0.0046
Cc1ccc(C(c2nnnn2Cc2ccccc2)N2CC=C(c3ccc(F)cc3)CC2)cc1 (stereo not drawn)	·	·	-1.4	-3.2*
O=C(CN1CCCCC1)NCC(=O)Nc1ccc(Br)cc1C(=O)c1ccccc1	·	·	0.39	0.0076
OC(c1ccccc1)(c1ccccc1)C1CCNCC1	·	·	·	-5*
O=C(Cn1ncc2c3ccccc3n(Cc3cccc(Cl)c3)c2c1=O)N1CCC2(CC1)OCCO2	1.5	2.4	0.12	-11*
OC(c1ccc(F)cc1)(c1ccc(F)cc1)[C@@H]1CCCN1	·	·	0.24	·
O=P(Nc1ccccc1Cl)(c1ccccc1)c1nc2c(s1)CCCC2 (stereo not drawn)	·	·	-1.6	-5.9*
CN(C)c1ccc(NC(=O)CN2C(=O)CN=C(c3ccccc3)c3ccccc32)cc1	-0.039	-0.95	-0.39	-5*
COc1cccc(OC)c1C1=NCC(=O)Nc2c1oc1ccc(Br)cc21	-0.22	-0.12	·	-4.2*
CC(C)CC(=O)NC(Oc1ccc(Cl)cc1)C(Cl)(Cl)Cl (stereo not drawn)	·	·	-0.01	-6.2*
SMILES	M1 antag	M1 agonist	Pyk2 oligo antag	Cav3 T inh
COC(=O)C1=C(c2cc3ccccc3s2)C[C@@H]2CC[C@H]1N2C(=O)N1CCOCC1	·	·	·	0.81
CCC(C)C1N=C(c2ccccc2)c2cc(Cl)ccc2N(CC(=O)NCc2ccco2)C1=O (stereo not drawn)	·	·	·	0.63
CCCCn1c(=O)c(C(=O)Nc2nc3ccccc3[nH]2)c(O)c2ccccc21	0.25	-0.85	·	·
C/C=C1\CN2[C@H]3C[C@@]45c6ccccc6N(C)[C@H]4[C@@H]2CC1C3[C@H]5O (stereo partly drawn)	·	·	·	-4.6*
CC(C)[C@@]1(NC(=O)[C@@H]2C=C3c4cccc5[nH]cc(c45)C[C@H]3N(C)C2)O[C@@]2(O)[C@@H]3CCCN3C(=O)[C@H](Cc3ccccc3)N2C1=O	0.73	60*	·	·
CC[C@H]1CN(C)CCc2c([nH]c3ccccc23)C(=O)C[C@@H]1/C(=C\OC)C(=O)OC	·	·	·	-1.4
CCOC(=O)c1nc2ccccc2c(=O)n1-c1cccc(C)c1	·	·	-0.36	0.54
